Experimental data reported in PubChem BioAssay (NCATS).
Inconclusive results are not listed. Values without a mark were called inactive. Active and inactive are the calls of the source. The call rests on the fitted dose curve; tested in HEK293 reporter line.

Assay: qHTS for Inhibitors of the Functional Ribonucleoprotein Complex (vRNP) of Lassa (LASV) Arenavirus: Viability assay - alamar blue signal for LASV Primary Screen (AID 1347083); further: nearly all actives have a fitted effect of over 80% in size
Conditions: cell viability, alamar blue fluorescence (LASV minigenome counter-screen); series mostly up to 57.5 µM; activity change, negative = reduced viability: at the top concentration
On the % scale 0 is the no-effect control and ±100 the full control effect.

SMILES | activity change, negative = reduced viability | Potency
CCCCN(CCN(CCCC)C(=O)N1CCOCC1)C(=O)N1CCOCC1 | -12.6% | 
CC(=O)[C@@]1(O)CC[C@H]2[C@@H]3CCC4=CC(=O)CC[C@]4(C)[C@H]3CC[C@@]21C |  | inactive
O=C(c1cc(O)c(O)c(O)c1)c1ccc(O)c(O)c1O | -5.96% | 
C[C@H]1COc2c(C3(N)CC3)c(F)cc3c(=O)c(C(=O)O)cn1c23 | 4.86% | 
CC(Cc1cccc(C(F)(F)F)c1)NCCOC(=O)c1ccccc1 (configuration not stated) | 7.07% | 
CCCCC(=O)O[C@]1(C(=O)CO)[C@@H](C)C[C@H]2[C@@H]3CCC4=CC(=O)C=C[C@]4(C)[C@@]3(F)[C@@H](O)C[C@@]21C | -0.325% | 
CN(C)[C@@H]1C(=O)C(C(=O)NCN2CCCC2)=C(O)[C@@]2(O)C(=O)C3=C(O)c4c(O)cccc4[C@@](C)(O)C3C[C@@H]12 (some centres not stated) | -30.1% | 
O=c1[nH]sc2cc(Cl)ccc12 | -135% | 
Cc1cc(C(C)(C)C)cc(C)c1CC1=NCCN1 |  | inactive
N[C@H](C(=O)O)[C@@H](O)c1ccc(O)c(O)c1 | 13.3% | 
N[C@@H](CSSC[C@H](N)C(=O)O)C(=O)O | 9.51% [at 0.757 µM] | 
CC(C)(C)CC(C)(C)c1ccc(O)c(Cc2ccc(Cl)cc2Cl)c1 | 5.2% | 
CC(C)CCCC(C)N (configuration not stated) | 0.0811% | 
Cc1ccc(CCn2c3c(c4cc(Cl)ccc42)CN(C)CC3)cn1 | -36.7% | 
CC(C)NC(=O)c1ccc(C=O)cc1 | 12.1% | 
CNC1CCCN(c2c(F)cc3c(=O)c(C(=O)O)cn(C4CC4)c3c2OC)C1 (configuration not stated) |  | inactive
CC(=O)OCC(=O)[C@@]1(O)CCC2C3CCC4=CC(=O)CC[C@]4(C)C3[C@@H](O)C[C@@]21C (some centres not stated) |  | inactive
